Assay outcomes (PubChem)
VDR inh: blocks the human vitamin D receptor; P11473; hit rate 0.93% among 400,000; AID 504847; VDR-SRC2-3 peptide fluorescence polarization, 2 h; Potency, µM, usual class: inhibitors
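Compounds are added to VDR with labelled SRC2-3 coactivator peptide and held 2 h at room temperature. Inhibition of the VDR–peptide interaction is then read as a change in fluorescence polarization.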
DT40 TDP1 CPT: growth inhibition of DT40 Tdp1-/-;hTDP1 cells with camptothecin (screen for TDP1 inhibitors) | Potency, µM (titrated, usually from 46.2 µM), actives largely listed as inhibitors | hit rate 12% among 420,000 | chicken DT40 Tdp1-/-;hTDP1 cells + 20 nM CPT, ATP luminescence, 48 h; further: nearly all actives have a fitted effect of over 55% in size
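Chicken DT40 Tdp1-/- cells stably complemented with human TDP1 were seeded at 400 cells/well in medium containing 20 nM camptothecin, exposed to pin-transferred compounds, and grown at 37 °C for at least 48 hr. Viability was read as ATP luminescence.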
TDP1 block: blocks human tyrosyl-DNA phosphodiesterase 1. recombinant TDP1, AlphaScreen DNA substrate cleavage. Potency, µM (doses to about 130 µM), most hits filed as inhibitors. hit rate 0.28% among 350,000. Q9NUW8; further: nearly all actives have a fitted effect of over 40% in size
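Steps: enzyme plus compound, 15 min RT; add biotin/phosphotyrosine-FITC oligonucleotide (15 nM final), react 5 min; add donor/acceptor beads (10 ug/ml final), 10 min; read AlphaScreen. Tdp1 at 1 nM final.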
GCN5L2 inh: blocks human GCN5L2 histone acetyltransferase. Q92830. GCN5L2 HAT assay, ThioGlo1 CoA-SH fluorescence. Potency, µM (titrated, usually from 58.9 µM), usual class: inhibitors. hit rate 0.21% among 390,000. AID 504327
Target sequence (Q92830 whole entry, looked up): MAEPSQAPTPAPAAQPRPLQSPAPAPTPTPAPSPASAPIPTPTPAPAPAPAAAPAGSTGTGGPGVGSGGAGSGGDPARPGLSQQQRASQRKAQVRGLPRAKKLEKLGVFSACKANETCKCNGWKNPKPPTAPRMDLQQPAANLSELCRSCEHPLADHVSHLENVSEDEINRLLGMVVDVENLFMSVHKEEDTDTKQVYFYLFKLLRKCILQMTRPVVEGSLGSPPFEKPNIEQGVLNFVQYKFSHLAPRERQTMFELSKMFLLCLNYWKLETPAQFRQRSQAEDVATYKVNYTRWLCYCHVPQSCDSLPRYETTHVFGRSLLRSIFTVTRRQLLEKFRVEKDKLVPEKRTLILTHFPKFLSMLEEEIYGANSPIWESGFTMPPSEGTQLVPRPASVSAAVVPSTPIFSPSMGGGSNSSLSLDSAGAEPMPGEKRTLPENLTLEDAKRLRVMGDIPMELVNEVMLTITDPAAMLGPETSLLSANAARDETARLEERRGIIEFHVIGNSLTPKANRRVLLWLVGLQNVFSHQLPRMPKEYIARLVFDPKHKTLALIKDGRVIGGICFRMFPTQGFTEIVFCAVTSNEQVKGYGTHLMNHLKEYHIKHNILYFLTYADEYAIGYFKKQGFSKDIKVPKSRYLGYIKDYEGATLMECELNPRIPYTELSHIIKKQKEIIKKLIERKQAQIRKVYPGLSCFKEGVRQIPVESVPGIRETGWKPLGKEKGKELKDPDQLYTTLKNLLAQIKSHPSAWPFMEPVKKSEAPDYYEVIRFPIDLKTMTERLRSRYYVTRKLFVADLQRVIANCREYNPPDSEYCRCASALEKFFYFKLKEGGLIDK
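Fluorescence readout, Ex340nm/Em540nm: ThioGlo1 (50uM final) reacts with free CoA thiol released as 20nM GCN5L2 acetylates H3(1-25) peptide (75uM) using acetyl-CoA (70uM). Compound and enzyme sat 15 min beforehand; 20 min room-temperature reaction.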
PLK1 PBD block: PLK1 (human) polo-box domain binding inhibition; AID 720504; Potency, µM, usual class: inhibitors; hit rate 2.8% among 360,000; Plk1 PBD binding of FITC phosphopeptide, fluorescence polarization; further: series mostly up to about 57 µM; nearly all actives have a fitted effect of over 65% in size
DT40 TDP1 no CPT: qHTS for Inhibitors of human tyrosyl-DNA phosphodiesterase 1 (TDP1): qHTS in cells in absence of CPT; hit rate 15% among 420,000; Potency, µM (series often up to 46.2 µM), usual class: inhibitors; DT40 Tdp1-/- hTDP1 cells, no CPT, ATP luminescence, 48 h; further: nearly all actives have a fitted effect of over 55% in size
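Chicken DT40 Tdp1-/- cells stably complemented with human TDP1 were seeded at 400 cells/well with DMSO in place of 20 nM camptothecin. After compound pinning, cells grew at least 48 hr at 37 °C; viability read by CellTiter-Glo luminescence.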
Numbers stand for hits; 0 = inactive; ? = inconclusive; - = no result shown. Hits are enriched below; roughly 18% of the tested compounds scored in any of these assays. The call rests on the fitted dose curve; in most records, active means well fitted curve in the direction sought with a large enough effect; inconclusive means small, poorly fitted or top-dose-only effect, or another doubt; inactive means no such curve, though single readings can be large; an effect the other way counts as inactive or inconclusive.

SMILES | VDR inh | DT40 TDP1 CPT | TDP1 block | GCN5L2 inh | PLK1 PBD block | DT40 TDP1 no CPT
CS(=O)(=O)c1ccc2nc(NC(=O)c3ccco3)sc2c1 | 0 | ? | 0 | 0 | 0 | ?
CC(C)Oc1ccc(CNC(=O)CCCn2c(=O)c3cccn3c3ccccc32)cc1 | 0 | 16µM | 0 | 0 | - | 23µM
O=C(C1CCCN(c2ncnc3c2nc2n3CCCCC2)C1)N1CCN(c2cccc(Cl)c2)CC1 (stereo not given) | 0 | 23.1µM | 0 | 0 | 0 | 18.4µM
CN1CCN(C(c2cccnc2)c2ccc3cccnc3c2O)CC1 (stereo not given) | 0 | ? | 0 | 0 | 19µM | 16µM
COc1cc(-c2noc(-c3ccc(N4CCCCC4)c([N+](=O)[O-])c3)n2)cc(OC)c1OC | 0 | 0 | 0 | 0 | - | 0
O=C(Nc1cccnc1)Nc1cc(Cl)cc(Cl)c1 | 0 | 10.3µM | 0 | 0 | 0 | 23.1µM
CCc1nn(Cc2c(C)cc(C)cc2C)c(=O)c2cc3cc(C)ccc3n12 | 0 | 0 | 0 | 0 | - | 0
O=C(CCc1nc2ccccc2c(=O)[nH]1)N1CCN(C/C=C/c2ccccc2)CC1 | 0 | 7.3µM | 0 | 0 | 0 | 6.5µM
Cc1cc(C)cc(NC(=O)CNS(=O)(=O)c2ccc3nc(C)sc3c2)c1 | 0 | 0 | 0 | 0 | - | 0
O=C(Nc1nccs1)c1ccc(COc2c(F)c(F)cc(F)c2F)cc1 | 0 | 0 | - | 0 | 0 | ?
Cc1ccc(NC(=O)C[n+]2cc(-c3ccc(C)cc3)n3c2CCC3)cc1 | 0 | 4.11µM | 0 | 0 | 0 | 5.17µM
CN(CC(=O)NCC(=O)Nc1ccc(F)cc1)CC(=O)Nc1ccc(Cl)c(C(F)(F)F)c1 | 0 | 0 | - | - | 0 | 0
COc1ccc(NCc2cc3cc4c(cc3n(CC(=O)Nc3ccc(F)cc3)c2=O)OCCO4)cc1 | 0 | - | 0 | 0 | - | -
CC(=O)N1CCN(Cc2nc3cc(NC(=O)c4ccccc4Cl)ccc3n2C)CC1 | 0 | 0 | 0 | 0 | ? | 0
O=C(CSC1CS(=O)(=O)c2cc([N+](=O)[O-])ccc21)NNC(=O)c1ccccc1 (stereo not given) | 0 | 13µM | - | 0 | 0 | 21µM
COc1ccccc1C(=O)N1CCN(C(=O)c2oc3ccc(C)cc3c2C)CC1 | 0 | ? | 0 | 0 | 0 | ?
CCN(CC)CCCNC(=O)c1ccc2nc(CCc3ccccc3)oc2c1 | 0 | ? | 0 | 0 | - | ?
NC(=O)CSc1ncc2c(n1)-c1ccccc1N(Cc1ccccc1)S2(=O)=O | 0 | 0 | 0 | 0 | - | 0
COc1ccc(C(=O)/C=C/c2cc(OC)c(O)c(OC)c2)c(F)c1 | ? | ? | 0 | 0 | 0 | 16µM
S=c1[nH]c(-c2ccccc2)cn1/N=C/c1ccc(Br)cc1 | ? | 3.7µM | 0 | 0 | 0 | 4.6µM
COc1cc(C(=O)OCC(=O)N2CCCCCC2)c([N+](=O)[O-])cc1OC | 0 | ? | 0 | 0 | 0 | 0
Cc1cccn2c(=O)c(C(=O)NC(C)c3ccccc3)c(O)nc12 (stereo not given) | 0 | 18µM | 0 | 0 | - | ?
Cc1ccc(C(=O)Nc2sc(C)c(C)c2C(=O)c2ccccc2)cc1 | 45µM | 16µM | 0 | 0 | 3µM | ?
CCSc1nc(-c2ccccc2)nc(C(Cl)Cl)n1 | 0 | 1.8µM | 0 | 0 | 0 | 8.2µM
CCCCCCn1nc(C(=O)Nc2nc3c(s2)CCCC3)c2ccccc2c1=O | 0 | 15µM | 0 | 0 | 0 | ?
COc1cccc(C2c3[nH]c4ccccc4c3CCN2C(=O)c2ccccc2F)c1OC (stereo not given) | 0 | ? | 0 | 0 | 0 | 0
CC(C)CCNC(=O)C(c1ccncc1)N(Cc1cccs1)C(=O)Cn1nnc(-c2ccc(F)cc2)n1 (stereo not given) | 0 | 9.2µM | 0 | 0 | 0 | ?
COc1ccccc1NS(=O)(=O)c1cc(NC(=O)c2[nH]c(C)c(C(C)=O)c2C)ccc1N1CCOCC1 | 0 | 7.3µM | - | 0 | 0 | 2.9µM
